Screening results (PubChem)
FMDV inh = High Throughput Screening for Foot and Mouth Disease Virus Antivirals; FMDV antiviral cell-based qHTS; Potency, µM (doses to about 57.9 µM), for inactives: top-dose activity change, negative = inhibition, usual class: inhibitors; actives 1.2% (n = 410,000); calls by dose curve; tested in HEK293T cells; note: read-out not given here; potency is the fitted concentration of half-maximal effect; % is set by controls: 0 for no effect and ±100 for the full control effect; nearly all actives have a fitted effect of over 45% in size
LASV entry inh = qHTS for Inhibitors of binding or entry into cells for Lassa Virus | Lassa virus pseudotype entry inhibition, cell reporter | Potency, µM (doses to about 37.9 µM), inactives show at the top dose activity change, negative = inhibition, actives largely listed as inhibitors | actives 1.2% (n = 300,000) | AID 540256, 2011; calls by dose curve; tested in HEK293 cells; note: potency is the fitted concentration of half-maximal effect; % is set by controls: 0 for no effect and ±100 for the full control effect; nearly all actives have a fitted effect of over 50% in size
Marburg entry inh = qHTS for inhibitors of binding or entry into cells for Marburg Virus | Marburg virus pseudotyped entry inhibition, cell reporter | Potency, µM (top dose mostly 37.8 µM), for the others: at the highest dose activity change, negative = inhibition, most hits filed as inhibitors | actives 1.8% (n = 300,000); calls by dose curve; tested in HEK293 cells; note: potency is the fitted concentration of half-maximal effect; % is set by controls: 0 for no effect and ±100 for the full control effect
HCMV inh = qHTS Assay for inhibitors of the human cytomegalovirus (HCMV) | HFF cells, HCMV-luciferase reporter, 72 h; stronger effect = lower value | activity change, negative = inhibition, % at 57.5 µM | actives 4.5% (n = 410,000) | AID 1259415, 2018; in the data active = activity change below about -60%; inconclusive = no clear call, values can overlap the other calls; inactive = above about -39%; note: % is set by controls: 0 for no effect and ±100 for the full control effect
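HFF cells seeded 16 h at 37C, treated with compounds, infected with luciferase-reporter HCMV at MOI 1 PFU/cell; luciferase read at 72 h post infection, normalized to buffer-only and Salinomycin controls.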
SARS PLpro yeast = qHTS of Yeast-based Assay for SARS-CoV PLP. S. cerevisiae expressing SARS-CoV PLpro, growth rescue. Potency, µM (doses to about 32.9 µM), for the others: at the top dose activity, positive = growth rescue, usual class: activators. actives 0.19% (n = 330,000). AID 485353, 2010; calls by dose curve; note: potency is the fitted concentration of half-maximal effect; 0% is about no effect; nearly all actives have a fitted effect of over 55% in size
HCV inhibitor = qHTS Assay for Inhibitors of Hepatitis C Virus (HCV); Huh7.5.1 HCVcc-Cre infection, luciferase reporter, 44 h; actives 3.4% (n = 340,000); AID 651820, 2012; Potency, µM (titrated, usually from 41.8 µM), inactives show at the highest dose activity change, negative = inhibition, actives largely listed as inhibitors; active = well fitted inhibition curve with a large enough effect; inconclusive = small, poorly fitted or top-dose-only effect, or another doubt; inactive = no such curve, though single readings can be large or run the other way; note: potency is the fitted concentration of half-maximal effect; % is set by controls: 0 for no effect and ±100 for the full control effect
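HCVcc-Cre virus at an moi near 0.5 was added right after compound to cells cultured 4 h from seeding (1,000 cells/well). Luciferase activity was determined 44 h later, 15 min after substrate addition at RT.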
Starred values were filed as active, the others as inactive; ? = inconclusive; . = no result given; [ ] = remark or other dose. An excerpt weighted towards active compounds, which were near 8% of everything screened.

SMILES	FMDV inh	LASV entry inh	Marburg entry inh	HCMV inh	SARS PLpro yeast	HCV inhibitor
O=C(OCCOc1cccc(Cl)c1)c1cc(S(=O)(=O)N2CCOCC2)ccc1F	-21%	20%	8%	-7	-4%	25µM*
Oc1ccc(C=NNC(=S)Nc2ccccc2)nc1	43%	.	.	-97*	.	.
CCOC(=O)c1c(C)c(C(=O)NCc2ccc(Cl)cc2)c(C)n1C	-6%	.	-1%[46.1 µM]	-31	.	.
CCc1noc(-c2ccc(N3CCC(C)CC3)c([N+](=O)[O-])c2)n1	19%	16%[46.1 µM]	?	70	.	.
Cc1ccc(S(=O)(=O)/C(C#N)=C/c2ccccc2OCc2ccccc2)cc1	12%	?	?	-69*	9%	21%
CCCNC(=O)c1ccc(-n2c(-c3ccccc3)cc3c2CCCCC3)cc1	-4%	-23%[46.1 µM]	.	-87*	.	.
COc1cc(N)ccc1Nc1c2ccccc2nc2ccccc12	-25%	.	.	.	.	.
CC1=NN(c2nc(-c3ccc(C)cc3)cs2)C(=O)C1N=Nc1ccc(C(N)=O)cc1 (stereo not drawn)	-28%	4.6µM*	6.5µM*	?	-8%	2.8µM*
COc1cc(C(=O)Nc2ccc(C(C)=O)cc2)c(Br)c(OC)c1OC	-10%	?	-2%	98	14%	-14%
CC1(C)C[C@@H]2C(=O)CCC3O[C@@]3(C)CCC21 (stereo partly drawn)	2%	.	.	.	.	.
C=CCC1C=CCC(CC=C)N1C(=O)c1ccccc1[N+](=O)[O-] (stereo not drawn)	-23%	?	?	-24	-5%	18µM*
CC1(C)C[C@@]2(C)CCC3=CC(=O)C=C[C@@]32O1	.	.	.	-26	.	.
OCCNCCCCSc1ccc(Cl)cc1	-10%	.	.	-12	-1%	10µM*
CCOC(=O)c1c(C)oc2ncnc(N3CCN(c4ccccc4)CC3)c12	28µM*	-25%[46.1 µM]	.	-24	.	.
Cc1ccc(S(=O)(=O)c2nc(S(=O)(=O)c3ccc(C)cc3)c(NCCCOC(C)C)s2)cc1	7%	?	-5%[46.1 µM]	-6	.	.
O=[N+]([O-])c1cc(C(F)(F)F)ccc1N1CCN(S(=O)(=O)c2ccc3ccccc3c2)CC1	?	-20%	11µM*	-69*	-2%	6.3µM*
Cc1nc(-n2ncc(C#N)c2N)c2c3c(sc2n1)CCC3	-8%	-11%	-14%	-17	10%	?
COc1cc(C)c(CN2CCOc3ccc(C(O)c4cccnc4)cc3C2)cc1C (stereo not drawn)	-19%	.	.	.	.	.
S=C(NCc1ccccc1)N1CCN(Cc2ccc3c(c2)OCO3)CC1	-3%	0%	?	-35	0%	3%
O=[N+]([O-])c1cc(C(F)(F)F)cc([N+](=O)[O-])c1N1CCN(S(=O)(=O)c2ccccc2)CC1	?	-3%	-27%	-17	11%	?
COc1ccc2c(c1)CCc1c(C(=O)Nc3c(C)nn(Cc4ccccc4C)c3C)noc1-2	?	?	?	-66*	.	.
Cc1ccccc1C(=O)Nc1ccc(C(=O)OCc2cc(=O)n3c4c(sc3n2)CCCC4)cc1	-15%	?	.	-30	.	.
CCN(Cc1ccccc1)S(=O)(=O)c1ccc(C(=O)N(CCCN(C)C)c2nc3c(F)cccc3s2)cc1	3%	?	8.9µM*	-2	20%	-20%
COc1cccc(C2=NOC(C(=O)NCc3ccc(F)cc3)C2)c1 (stereo not drawn)	-9%	-7%	15%	43	-5%	15%
Cc1cc(NC(=O)CS(=O)(=O)c2cn(Cc3cccc(F)c3)c3ccccc23)no1	40µM*	?	?	-34	-10%	?
SMILES	FMDV inh	LASV entry inh	Marburg entry inh	HCMV inh	SARS PLpro yeast	HCV inhibitor
COc1ccc(-c2nc3cnc(N4CCOCC4)nc3n(-c3ccc(OC)cc3)c2=O)cc1	-26%	.	.	.	.	.
COCCn1c(C)cc(C2=NNC(=NC3CC3)SC2)c1C	1.3µM*	0.32µM*	0.32µM*	-96*	-6%	?
COc1ccc(-c2[nH]c(-c3ccc(C)cc3)nc2SCC(=O)NCC2CCCO2)cc1 (stereo not drawn)	6%	-11%[46.1 µM]	3%[46.1 µM]	-9	.	.
S=C(NCc1ccco1)NCc1ccco1	-7%	12%	8%	-38	.	18%
CCc1ccc2[nH]c(=O)c(CN(Cc3ccc(OC)cc3)Cc3nnnn3CCOC)cc2c1	?	?	14µM*	-12	5%	-11%
COc1cc(OC)nc(-n2ncc(Br)c(Br)c2=O)n1	10µM*	1.3µM*	1.6µM*	-105*	-57%	4µM*
COc1ccc(-c2cc3cc(OC)c(OC)cc3c(C)n2)cc1	30%	-2%	-16%[46.1 µM]	14	-2%	14µM*
O=C(CSCc1ccc(Cl)cc1)Nc1ccc(-c2nnc(-c3ccccc3)o2)cc1	-19%	18%	-3%	40	0%	7.1µM*
COC1=CC2C(=O)C([C@@H]3c4ccccc4C[C@]23C)C1(O)c1cccc(OC)c1 (stereo partly drawn)	.	.	4%[14.2 µM]	.	.	.
Cc1cccc(N2CCN(C(=O)CCC(=O)N3CC(C)Oc4ccc(C)cc43)CC2C)c1 (stereo not drawn)	28µM*	.	.	-15	-9%	?
N=c1n(CCN2CCOCC2)c2ccccc2n1CC(O)COc1ccccc1 (stereo not drawn)	-28%	-9%	?	28	2%	0%
CCn1c(=NC(=O)CS(=O)(=O)c2ccc(F)cc2)sc2cccc(OC)c21	?	-36%	?	?	.	?
Brc1ccc(CN2C3=NCCCN3c3ccccc32)cc1	?	?	10µM*	?	2%	?
CCN1C(=O)C(CC(=O)Nc2ccc(OC)cc2)N(CCN2CCOCC2)C1=S (stereo not drawn)	-16%	.	.	-1	0%	9%
O=C(NCc1nnc2n1CCN(Cc1cc3c(cc1Cl)OCO3)CC2)c1cccc(F)c1	-10%	.	.	.	.	.
CCCOc1cc(N(CC)CC)ccc1/C=C(/C#N)c1nc2ccc(C)cc2[nH]1	?	-27%	?	?	-9%	?
CCN(c1ccccc1)S(=O)(=O)c1ccc(C(=O)NCC(c2ccccc2OC)N2CCCC2)cc1 (stereo not drawn)	-16%	?	?	-8	.	25µM*
COc1ccccc1CNC(=O)CCCn1c(=O)c2ccccc2n(Cc2ccccc2C#N)c1=O	-11%	11%[46.1 µM]	5%[46.1 µM]	-3	.	.
COc1ccc(CCNC(=O)c2cc(C(=O)c3cc(C)ccc3O)cn(CCc3ccc(OC)cc3)c2=O)cc1	8%	2.8µM*	?	-5	6%	?
